DT40 TDP1 no CPT = qHTS for Inhibitors of human tyrosyl-DNA phosphodiesterase 1 (TDP1): qHTS in cells in absence of CPT; 15% of 420,000 active; AID 686978, 2013; Potency, µM (doses to about 46.2 µM), most hits filed as inhibitors; DT40 Tdp1-/- hTDP1 cells, no CPT, ATP luminescence, 48 h; also: nearly all actives have a fitted effect of over 55% in size
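No-CPT arm: Tdp1-/-;hTDP1 DT40 cells (400/well) plus compounds, incubated ≥48 hr at 37 °C. Readout CellTiter-Glo luminescence.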
DT40 TDP1 CPT = DT40-hTDP1 cell growth loss with CPT. 12% of 420,000 active. chicken DT40 Tdp1-/-;hTDP1 cells + 20 nM CPT, ATP luminescence, 48 h. Potency, µM (doses to about 46.2 µM), hits mostly inhibitors. AID 686979; also: nearly all actives have a fitted effect of over 55% in size
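Chicken DT40 Tdp1-/- cells stably complemented with human TDP1 were seeded at 400 cells/well in medium containing 20 nM camptothecin, exposed to pin-transferred compounds, and grown at 37 °C for at least 48 hr. Viability was read as ATP luminescence.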
HT1080 IDH1KD tx = toxicity to HT-1080 IDH1 knockdown cells (counter line); HT-1080 IDH1 knockdown viability, ATP luminescence, 48 h; AID 686971; Potency, µM (top dose mostly 46.1 µM), most hits filed as cytotoxic; 2% of 360,000 active
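HT-1080-IDH1KD cells (IDH1 knocked down), 750/well in RPMI with 5% FBS, treated with compound 48 h at 37 degrees C. Viability by CellTiter-Glo luminescence, normalised to DMSO and no-cell wells; concentration-response curves classed.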
HT1080-NT tox = kills 2HG-producing HT-1080-NT fibrosarcoma cells; HT-1080-NT fibrosarcoma viability, CellTiter-Glo ATP luminescence, 48 h; Potency, µM (series often up to 46.1 µM), usual class: cytotoxic; 1.6% of 360,000 active;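 also: NT is the 2HG producing partner of a matched IDH1 knockdown line; nearly all actives have a fitted effect of over 55% in size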
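Viability by CellTiter-Glo luminescence after 48 h compound exposure at 37C of HT-1080-NT cells (750/well, RPMI, 5% FBS). % activity scaled between DMSO wells and medium-only wells, then curve-fitted and categorized by curve class.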
IL1B secr inh = blocks inflammasome-driven IL-1 beta release; THP-1 LPS/ATP IL-1B secretion, AlphaLISA, 16 h; active compounds read low; activity change, % at 57.5 µM; 4.7% of 360,000 active; AID 743279; in the data active = activity change below about -50%; inconclusive = mostly about -30% to -49%
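THP-1 cells pretreated 1 hr with compounds (up to 57.5 uM final), then stimulated with LPS (250 ng/mL final) plus ATP (1.25 mM final); secreted IL-1B measured by AlphaLISA after 16 hr, decreased signal indicating inhibition.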
Numbers stand for hits; - = inactive; ? = inconclusive; . = no result given; [ ] = dose if it differs, or a comment. The list is not random: actives were taken first. Their share in the collection is about 19%. Unless noted, calls follow the shape of the dose curve; as a rule, active = well fitted curve in the direction sought with a large enough effect; inconclusive = small, poorly fitted or top-dose-only effect, or another doubt; inactive = no such curve, though single readings can be large; an effect the other way counts as inactive or inconclusive.

SMILES	DT40 TDP1 no CPT	DT40 TDP1 CPT	HT1080 IDH1KD tx	HT1080-NT tox	IL1B secr inh
CCOC(=O)C1=C(C)Nc2sc(C(=O)c3ccc(C)cc3)c(N)c2C1c1ccc(C(=O)OC)cc1 (stereo not drawn)	?	?	-	-	-
CCN1CCN(c2ncnc3sc(C(=O)Nc4ccccc4F)c(C)c23)CC1	-	-	-	-	-
COc1ccccc1NC(=O)Cn1c(=O)n(Cc2ccccc2)c(=O)c2sc3ccccc3c21	-	-	.	.	.
COC(=O)CSc1nc2sc3c(c2c(=O)n1-c1ccccc1)CCN(C)C3	?	-	-	-	-
COc1ccccc1NC(=O)COc1ccccc1C(=O)c1cnn(-c2ccccc2)c1	23.1µM	20.6µM	-	-	-
S=C(NCc1cccs1)Nc1cccc2ccccc12	-	-	-	-	?
OCC1CCCC(n2cnc3c(=S)nc[nH]c32)O1 (stereo not drawn)	-	-	-	-	-
CCOc1cc(/C=N\Nc2nc(Nc3ccccc3)nc(N3CCOCC3)n2)ccc1OC(=O)c1ccco1	8.2µM	18µM	-	-	-
COC/C=C/C1=CC2=CC(=O)C(C)(OC(=O)c3cnc4ccccc4n3)C(=O)C2=CN1Cc1ccccc1 (stereo not drawn)	16µM	?	-	-	-
COc1cccc(NCc2cc(=O)oc3cc(C)c(O)cc23)c1	?	?	-	-	-
Cc1n[nH]c(=O)nc1Nc1ccc(O)cc1	-	-	-	-	-
O=C(Nc1ccc2c(c1)N(S(=O)(=O)c1cccs1)CCC2)c1c(F)cccc1F	16µM	?	-	-	-
CC12CCC(O)CC1=CCC1C2CCC2(C)C1CCC21CCC(=O)O1 (stereo not drawn)	?	?	-	-	-
CC1NC(=S)N(C2CCCCC2)C1=O (stereo not drawn)	-	-	-	-	-
Cc1cc(-c2nc(-c3ccncc3)no2)ccc1[N+](=O)[O-]	?	15µM	-	-	-
CCOC(=O)C(Cc1c[nH]c2ccccc12)NC(=O)c1ccccc1Br (stereo not drawn)	?	?	-	-	?
O=C(COc1ccc(-c2ccccc2)cc1)N/N=C/c1cc(O)ccc1Br	16µM	?	?	-	-95
Cc1ccc(/C=c2\sc3nc(-c4ccco4)nn3c2=O)o1	23µM	-	-	-	-
Cc1c(C2(O)CCCCC2)[nH]c2cc(C(F)(F)F)ccc12	16µM	21µM	?	?	-65
O=C(Nc1ccccc1Sc1ccccc1)c1cnn2c1NC(=C1CC1)C=C2C(F)(F)F	?	?	-	-	.
CCN(Cc1cc(OC)c(OC)c(OC)c1)C(=S)Nc1cccc(SC)c1	23µM	?	-	-	-
CC(=O)Nc1ccc(S(=O)(=O)N2CCN=C2SCc2ccccc2C)cc1	16µM	?	-	-	-
O=C(Nc1ncccc1O)c1ccc2c(c1)OCO2	16µM	?	-	-	-
COc1ccccc1N1CCN(C(=O)c2ccc3[nH]c(C)c(C)c3c2)CC1	1.03µM	1.3µM	1.3µM	1.46µM	-
COc1ccc(/C=C2\SC(=S)N(CCC(=O)NCCCN3CCOCC3)C2=O)cc1	?	-	-	-	-66
SMILES	DT40 TDP1 no CPT	DT40 TDP1 CPT	HT1080 IDH1KD tx	HT1080-NT tox	IL1B secr inh
C[C@H]1COc2cc(N3CCC[C@@H]3CO)ccc2S(=O)(=O)N1	-	-	-	-	-
CN(C)c1ccc(S(=O)(=O)NCC(=O)NCCC2=CCCCC2)cc1[N+](=O)[O-]	-	-	-	-	-
Cn1c(NNC(=O)c2cccc3ccccc23)cc(=O)n(C)c1=O	-	-	-	-	-
O=c1c2cn[nH]c2nc(SCc2ccccc2F)n1-c1ccc(Br)cc1	?	?	18µM	-	-149
COc1ccc(CNC(=O)N2CCN(C(=O)c3ccccc3)CC2)cc1	?	-	-	-	-
CCc1ccccc1N(C(=O)c1snc(C(N)=O)c1N)C(C(=O)NCC1CCCO1)c1c[nH]c2ccccc12 (stereo not drawn)	20.6µM	?	?	?	-
Cc1ccc(N2CCCCn3c2nc2c3c(=O)n(CC(=O)O)c(=O)n2C)cc1	-	-	-	-	-
CCCNc1c(N)c(=O)oc2ccccc12	-	-	-	-	-
Cc1ccc(CNC(=O)c2cc(-c3ccccc3)nn2CC2CC(c3cccc([N+](=O)[O-])c3)=NO2)cc1 (stereo not drawn)	?	-	-	-	-
N/C(=N\OC(=O)c1ccc([N+](=O)[O-])cc1Cl)c1ccccn1	?	-	-	-	?
NC(CCC(=O)NC(CS)C(=O)NCC(=O)O)C(=O)O (stereo not drawn)	-	-	-	-	-
COc1ccc(NC(=O)c2csc(C)c2)cc1OC	-	-	-	-	-
O=C(Nc1ccc(Br)cc1)N1CCc2ccccc2C1	-	-	-	-	-83
Cc1ccccc1CSc1cn(CC(=O)N2CCCCC2)c2ccccc12	16µM	13µM	.	.	.
COc1cc(C(=O)C(=O)N2CCN(c3ccc(C)cc3)CC2)cc2ccccc12	15µM	15µM	?	-	-
Cc1ccc(Cc2c(C3CCCCC3)nc3cc(C)c(Br)c(C)n23)cc1	?	?	-	-	-
O=[N+]([O-])c1cccc(/C=N/Nc2cc(N3CCOCC3)ncn2)c1	?	?	-	-	-68.2
Brc1cccc(CNc2nc3ccccc3n2CCN2CCOCC2)c1	11.6µM	?	-	-	-
O=C(Nc1ccc(Cl)c(Cl)c1)OCCNC(=O)c1cccc(Cl)c1	11.6µM	6.51µM	?	?	-
Cc1cc(C)nc(Nc2nc(=O)c3ccccc3s2)n1	21µM	?	-	-	-
CN=c1sc2ccccc2n1CC(O)COc1ccccc1 (stereo not drawn)	18.4µM	?	-	-	-
CCCCNC(=O)CCc1c(C)nc2c(c(C)nn2-c2ccccc2)c1C	18.4µM	18.4µM	-	-	-
CCC(C)Cn1cnc2c(Sc3c([N+](=O)[O-])ncn3C)nc(N)nc21 (stereo not drawn)	23µM	16µM	?	?	-56
Cc1ccc(-c2nc3cccc(C)n3c2Nc2ccc(F)cc2)o1	10µM	?	-	-	.
COc1ccc(C(CNC(=O)c2ccc(S(=O)(=O)N(C)C)cc2)N2CCCCC2)cc1 (stereo not drawn)	-	-	-	-	-
COc1ccc(NC(=S)NC2CC3CCC2C3)c(OC)c1 (stereo not drawn)	-	-	-	-	-
O=C(N/N=C/c1ccccn1)c1ccncc1	-	-	-	-	-

High-throughput results from PubChem.
